pPAFAH FP inh: pPAFAH enzyme inhibitors, primary screen, biochemical, fluorescence polarization, human; Platelet-activating factor acetylhydrolase (Homo sapiens), Q13093; recombinant pPAFAH, FP-rhodamine probe fluorescence polarization; inhibition, % at 3.39 µM; 330,000 tested, 1.5% active; AID 463082, 2010;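 active = inhibition above the mean inhibition across the screen plus 3 SD, cut at about 25% in these data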;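 note: inhibitors block binding of the rhodamine activity-based probe so polarization drops; 0% = enzyme with DMSO and 100% = wells lacking pPAFAH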
PME-1 inh: PME-1 inhibitors via competitive probe labeling, primary screen, biochemical, fluorescence polarization, FP-Rh probe, HTS | inhibition, % at 5.9 µM | Protein phosphatase methylesterase 1 (Homo sapiens), Q9Y570 | 320,000 tested, 0.53% active | recombinant PME-1;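 active = inhibition above the campaign mean of all compounds plus 3 SD, cut at about 26% in these data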;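 note: competitive labeling of PME-1 active site by serine hydrolase directed probe; 0% = PME-1 with DMSO and 100% = wells lacking PME-1 enzyme; inhibitors block probe labeling so polarization falls and inhibition rises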
PAFAH1B2 inh: PAFAH1B2 enzyme inhibitors, primary screen, biochemical, fluorescence polarization, human; Platelet-activating factor acetylhydrolase IB subunit alpha2 (Homo sapiens), P68402; recombinant PAFAH1B2, FP-rhodamine activity probe; inhibition, % at 3.39 µM; 340,000 tested, 1.2% active;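 active = inhibition above the mean of all tested compounds plus 3 SD, cut at about 24% in these data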;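 note: 0% = enzyme with DMSO and 100% = wells lacking PAFAH1B2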
Target sequence (P68402 whole entry, looked up): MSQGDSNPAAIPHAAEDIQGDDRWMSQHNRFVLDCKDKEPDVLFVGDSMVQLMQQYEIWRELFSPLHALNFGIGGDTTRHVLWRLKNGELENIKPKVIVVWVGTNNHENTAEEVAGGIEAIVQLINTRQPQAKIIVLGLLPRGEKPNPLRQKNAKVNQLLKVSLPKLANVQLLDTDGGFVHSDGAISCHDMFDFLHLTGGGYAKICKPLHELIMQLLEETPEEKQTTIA
Fam108B counter: mouse Fam108B serine hydrolase inhibitors, primary screen, counter-screen for RBBP9 inhibitor project, biochemical, fluorescence polarization. recombinant Fam108B, FP-Rh probe fluorescence polarization. inhibition, % at 9.51 µM. 300,000 tested, 0.33% active. AID 1947, 2009;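 active = inhibition above the screen mean inhibition plus 3 SD, computed separately per campaign, cut at about 18% in these data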;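 note: inhibitors lower polarization as less probe binds the enzyme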
PAFAH2 inh: PAFAH2 enzyme inhibitors, primary screen, biochemical, fluorescence polarization, human | Platelet-activating factor acetylhydrolase 2, cytoplasmic (Homo sapiens), Q99487 | recombinant PAFAH2, FP-rhodamine activity probe | inhibition, % at 3.39 µM | 340,000 tested, 0.99% active | AID 492956, 2010;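 active = inhibition above the mean over all tested compounds plus 3 SD, cut at about 30% in these data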;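 note: inhibitors block probe labeling of enzyme so polarization drops; 0% = enzyme with DMSO and 100% = wells lacking PAFAH2 protein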
PAFAH1B3 inh: PAFAH1B3 enzyme inhibitors, primary screen, biochemical, fluorescence polarization, human. Platelet-activating factor acetylhydrolase IB subunit alpha1 (Homo sapiens), Q15102. recombinant PAFAH1B3, FP-rhodamine probe. inhibition, % at 3.39 µM. 340,000 tested, 0.28% active;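 active = inhibition above the screen-wide average of all tested compounds plus 3 SD, cut at about 25% in these data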;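 note: 0% = enzyme with DMSO only and 100% = wells lacking PAFAH1B3 protein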
An asterisk follows results filed as active; · = no result shown. Sampled rows, rich in hits. Any-hit rate of the full collection: about 2.9%.

SMILES	pPAFAH FP inh	PME-1 inh	PAFAH1B2 inh	Fam108B counter	PAFAH2 inh	PAFAH1B3 inh
O=C1OC(c2cccs2)=N/C1=C\c1ccc(-c2cccc(Cl)c2)o1	30*	-6	2	-4	5	0
CN(Cc1cccs1)C(=O)c1ccc(Cl)c(S(=O)(=O)N2CCCCCC2)c1	-1	·	10	·	-2	10
CCCC(=O)Oc1ccc(N(C(=O)CCC)S(=O)(=O)c2cccs2)cc1	30*	0	6	5	4	1
Cc1ccc2nc(-c3ccc(NS(=O)(=O)c4c(C)n(C)c(=O)n(C)c4=O)cc3)sc2c1	4	-1	-2	-5	1	3
CC1=C(C#N)C(=O)N(C2CCS(=O)(=O)C2)C(=O)/C1=C\c1ccc(C)o1 (stereo not given)	37*	-1	·	8	·	·
COc1cc(/C=N/NC(=O)c2ccc3c(c2)OCCO3)c(Br)c(Br)c1O	20	45*	8	8	14	8
CCN(CC)S(=O)(=O)c1cc(C(=O)OC(C)C(=O)NCc2ccco2)ccc1C (stereo not given)	12	5	3	·	6	2
CCN(CC(=O)NCc1cccs1)C(=O)c1cccc(S(=O)(=O)Nc2ccc(F)cc2)c1	·	·	-1	·	-3	4
COc1ccc(O)c(C(=O)c2cc(SCC(=O)O)c3nc4sc5c(c4c(=O)n3c2)CCCC5)c1	28*	2	1	-13	-5	15
CC1CC(NC(=O)C2(C)CC2(Cl)Cl)CC(C)(C)C1 (stereo not given)	-4	6	26*	-3	-1	2
O=C1CC(NS(=O)(=O)c2ccc([N+](=O)[O-])cc2)CN1c1ccc(Cl)cc1 (stereo not given)	1	3	16	0	0	7
CCOc1cc(N2CCOCC2)c(OCC)cc1NC(=O)COC(=O)c1ccc(Cl)nc1	5	·	2	·	2	5
O=C(CSC(=S)N1CCCC1)c1cc(Br)cc(Br)c1O	25*	-34	·	-19	·	·
NNC(=O)c1ccc(COc2ccc(Br)cc2)o1	1	-9	25*	-10	1	-1
O=C(COC(=O)CNC(=O)c1ccccc1F)NC12CC3CC(CC(C3)C1)C2	6	4	2	·	-1	2
COc1ccc(S(=O)(=O)Nc2ccc3c(c2)C(=O)N([C@H](C)CO)C[C@H](C)[C@@H](CN(C)S(=O)(=O)c2ccccc2)O3)cc1	9	·	40*	·	-3	10
CCOC(=O)C1CCN(C(=O)COC(=O)Cc2ccc(Cl)cc2)CC1	30*	4	8	2	11	6
C=CCOc1c(Cl)cc(CNc2ccc(N(C)C)cc2)cc1OC	25*	8	4	8	11	7
C[C@H]1CN([C@@H](C)CO)C(=O)c2cccc(NC(=O)Nc3ccc(C(F)(F)F)cc3)c2O[C@H]1CN(C)C	30*	·	3	·	-13	10
CCc1ccc(-c2csc3ncn(CC(=O)NCc4ccco4)c(=O)c23)cc1	7	-2	2	-6	-1	0
CS(=O)(=O)c1ccc(Cl)c(NC(=O)COC(=O)c2ccc(-n3cnnn3)cc2)c1	-4	-3	0	-2	24	5
Cc1ccc(S(=O)(=O)NNC(=O)CCC(=O)Nc2ccc(C)cc2C)cc1	3	-6	0	-1	-9	1
COc1ccc(NC(=O)COC(=O)Cc2ccsc2)c(OC)c1	30*	·	-2	·	7	9
O=c1c(-c2ccc(O)cc2)coc2cc(O)ccc12	-1	-6	2	0	-5	11
Cc1cccc(NC(=O)COC(=O)CSc2ccccc2)c1C	18	0	21	·	4	3
COc1cccc(/C=c2\s/c(=C/C(=O)c3ccc(C)cc3)[nH]c2=O)c1OC	3	-4	-7	-20	-28	-19
CC(O)CNc1nc2ccccc2n1CC(=O)NCCc1ccc(Cl)cc1 (stereo not given)	4	7	28*	-1	0	1
